Measured values as given in PubChem BioAssay (EPA / NIEHS).
Inconclusive results are not listed. Calls of active or inactive are those of the source. Rule for the calls, unless noted: active = hit-call score of the fitted dose curve at least 0.9, where 1 is the maximum; inactive = score below 0.9.

What was measured:
[1] = read-out: E-selectin (Homo sapiens) (UniProt P16581); test: BSK_SAg_Eselectin: BioMAP Diversity Plus: SAg Assay for Eselectin Biomarker Activity (AID 2283091); conditions: primary human HUVEC with PBMC; actives raise or lower the signal
Outline: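 Cell-surface E-selectin is read by ELISA at 24 h in the SAg co-culture of HUVEC and PBMC. Curves are fitted in both directions relative to DMSO. Parallel SRB total-protein staining tracks overt toxicity.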

[2] = read-out: Monokine induced gamma interferon (MIG), CXCL9 (gene 4283); test: BSK_SAg_MIG: BioMAP Diversity Plus: SAg Assay for Monokine induced gamma interferon (MIG) Biomarker Activity (AID 2283092); conditions: primary human HUVEC with PBMC; actives raise or lower the signal
Outline: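 ELISA readout of MIG/CXCL9; primary human umbilical vein endothelial cells co-cultured with peripheral blood mononuclear cells; 24 h post-dose; gain/loss fit vs DMSO baseline.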

[3] = BSK_SAg_PBMCCytotoxicity: PBMC Cytotoxicity Assessment in the BioMAP Diversity Plus: SAg Assay (AID 2283093); conditions: primary human HUVEC with PBMC;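 note: PBMC viability measured as Alamar Blue reduction fluorescence at 546/580 nm; fitted both ways against DMSO so a hit may be loss or gain of signal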;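 for AC50: PBMC superantigen activated with SEB plus TSST-1 one hour after compound addition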
Outline: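 Human umbilical vein endothelial cells co-cultured with PBMC; PBMC (75,000/well) pre-treated with compound 1 h, then activated with SEB and TSST-1 (20 ng/mL final each) for 90 h. Alamar Blue added 6 h, fluorescence 546/580 nm; bidirectional fit versus DMSO.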

[4] = read-out: Interleukin-8 (IL8), CXCL8 (gene 3576); test: BSK_SAg_IL8: BioMAP Diversity Plus: SAg Assay for Interleukin-8 (IL8) Biomarker Activity (AID 2283094); conditions: primary human HUVEC with PBMC; actives raise or lower the signal
Outline: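 Human umbilical vein endothelial cells co-cultured with PBMC, stimulated with superantigen; IL-8 measured by ELISA 24 h after chemical dosing. Bidirectional fitting versus DMSO; SRB staining in parallel cultures tracks cytotoxicity.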

[5] = BSK_SAg_Proliferation: Cell Proliferation Assessment in the BioMAP Diversity Plus: SAg Assay (AID 2283095); conditions: primary human HUVEC with PBMC
Outline: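 Human umbilical vein endothelial cells co-cultured with PBMC; sulforhodamine B total-protein staining (0.1% SRB after 10% TCA fixation, absorbance 560 nm) at 96 h in sub-confluent culture. Fitted bidirectionally against DMSO.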

[6] = BSK_SAg_SRB: Viability Assessment in the BioMAP Diversity Plus: SAg Assay (AID 2283096); conditions: primary human HUVEC with PBMC;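 note: cells read one day after compound addition; hits may be either gain or loss of signal compared with DMSO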
Outline: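 Endothelial/PBMC primary human co-culture; compound 24 h; fix 10% TCA, stain 0.1% SRB, A560; protein content as cytotoxicity proxy; bidirectional curve fit, DMSO = baseline.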

[7] = molecular target: human CYP19A1, CYP19A1 (gene 1588) (UniProt P11511); test: NVS_ADME_hCYP19A1: NovaScreen (NVS) CYP450-related Enzyme Activity (ADME) Assay for human CYP19A1 (AID 2283098; active = hit-call score of the fitted dose curve at least 0.9, where 1 is the maximum)
Outline: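 Cell-free enzyme assay with recombinant protein and a specific fluorogenic substrate, read by fluorescence intensity 0.5 h after dosing. Primary screen ran in duplicate at 10 uM; actives were retested in concentration series. Loss of signal versus acetonitrile baseline.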

[8] = molecular target: human CYP1A1, CYP1A1 (gene 1543) (UniProt P04798); test: NVS_ADME_hCYP1A1: NovaScreen (NVS) CYP450-related Enzyme Activity (ADME) Assay for human CYP1A1 (AID 2283100; active = hit-call score of the fitted dose curve at least 0.9, where 1 is the maximum)
Outline: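 Chemicals were first tested in duplicate at 10 uM, and those passing a 30% inhibition threshold were rerun as concentration series topping at 20 uM. Fluorescence read-out of recombinant enzyme turnover after 1 h, relative to acetonitrile.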

[9] = molecular target: human CYP2B6, CYP2B6 (gene 1555) (UniProt P20813); test: NVS_ADME_hCYP2B6: NovaScreen (NVS) CYP450-related Enzyme Activity (ADME) Assay for human CYP2B6 (AID 2283101; active = hit-call score of the fitted dose curve at least 0.9, where 1 is the maximum)
Outline: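 Fluorescence-based enzyme activity of recombinant human CYP2B6, measured 1 h post-dose against acetonitrile vehicle baseline. Screened at a single concentration of 10 uM in duplicate before concentration-response follow-up.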

[10] = molecular target: human CYP2A6, CYP2A6 (gene 1548) (UniProt P11509); test: NVS_ADME_hCYP2A6: NovaScreen (NVS) CYP450-related Enzyme Activity (ADME) Assay for human CYP2A6 (AID 2283099; active = hit-call score of the fitted dose curve at least 0.9, where 1 is the maximum)
Outline: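 Compounds screened at 10 uM (duplicate) and, if active, titrated to a 20 uM top concentration against insect-cell-expressed CYP2A6. Loss of fluorescent product signal after 0.5 h, relative to acetonitrile baseline, indicates inhibition.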

Measured: AC50

Chain of E-selectin (Homo sapiens) (P16581 whole entry, looked up): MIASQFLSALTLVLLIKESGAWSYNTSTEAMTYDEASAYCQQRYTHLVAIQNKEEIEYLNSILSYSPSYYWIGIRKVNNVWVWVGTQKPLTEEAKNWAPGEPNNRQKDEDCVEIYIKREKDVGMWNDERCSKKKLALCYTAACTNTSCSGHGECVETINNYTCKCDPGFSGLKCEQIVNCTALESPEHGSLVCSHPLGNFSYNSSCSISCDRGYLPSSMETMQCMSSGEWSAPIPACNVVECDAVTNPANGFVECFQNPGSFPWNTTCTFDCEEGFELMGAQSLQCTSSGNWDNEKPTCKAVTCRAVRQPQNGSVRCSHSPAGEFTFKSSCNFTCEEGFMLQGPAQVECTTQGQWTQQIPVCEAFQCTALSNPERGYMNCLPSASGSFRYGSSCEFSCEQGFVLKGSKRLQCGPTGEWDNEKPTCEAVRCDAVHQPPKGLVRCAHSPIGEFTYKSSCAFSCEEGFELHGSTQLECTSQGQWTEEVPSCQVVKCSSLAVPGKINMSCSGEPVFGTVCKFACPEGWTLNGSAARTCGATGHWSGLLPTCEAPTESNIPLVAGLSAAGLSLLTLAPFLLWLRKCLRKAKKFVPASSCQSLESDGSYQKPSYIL
Chain of human CYP19A1, CYP19A1 (gene 1588) (P11511 whole entry, looked up): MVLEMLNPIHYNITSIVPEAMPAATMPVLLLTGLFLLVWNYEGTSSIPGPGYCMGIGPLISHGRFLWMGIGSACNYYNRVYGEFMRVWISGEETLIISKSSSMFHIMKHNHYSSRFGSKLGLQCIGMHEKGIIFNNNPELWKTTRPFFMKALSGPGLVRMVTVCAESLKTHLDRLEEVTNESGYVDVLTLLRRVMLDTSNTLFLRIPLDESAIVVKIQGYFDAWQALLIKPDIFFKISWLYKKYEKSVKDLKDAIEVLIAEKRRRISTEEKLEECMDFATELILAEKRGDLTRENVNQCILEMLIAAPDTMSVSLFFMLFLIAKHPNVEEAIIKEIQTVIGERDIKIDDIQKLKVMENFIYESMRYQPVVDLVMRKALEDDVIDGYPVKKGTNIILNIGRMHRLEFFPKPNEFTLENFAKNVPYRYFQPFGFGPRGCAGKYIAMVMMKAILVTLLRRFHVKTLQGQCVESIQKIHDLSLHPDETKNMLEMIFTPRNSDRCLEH
Chain of human CYP2B6, CYP2B6 (gene 1555) (P20813 whole entry, looked up): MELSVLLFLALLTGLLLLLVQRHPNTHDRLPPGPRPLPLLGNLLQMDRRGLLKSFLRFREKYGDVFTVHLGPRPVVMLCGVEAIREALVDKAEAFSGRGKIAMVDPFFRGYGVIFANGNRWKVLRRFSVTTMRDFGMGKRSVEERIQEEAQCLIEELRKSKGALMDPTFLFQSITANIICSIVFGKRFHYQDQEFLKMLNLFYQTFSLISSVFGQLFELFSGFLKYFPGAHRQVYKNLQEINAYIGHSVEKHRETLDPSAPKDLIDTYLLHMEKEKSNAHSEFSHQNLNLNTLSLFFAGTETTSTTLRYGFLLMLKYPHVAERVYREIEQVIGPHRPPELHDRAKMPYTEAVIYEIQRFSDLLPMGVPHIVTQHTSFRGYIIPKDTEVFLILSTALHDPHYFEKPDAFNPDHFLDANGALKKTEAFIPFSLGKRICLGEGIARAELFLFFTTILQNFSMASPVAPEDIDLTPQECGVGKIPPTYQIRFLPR
Chain of human CYP1A1, CYP1A1 (gene 1543) (P04798 whole entry, looked up): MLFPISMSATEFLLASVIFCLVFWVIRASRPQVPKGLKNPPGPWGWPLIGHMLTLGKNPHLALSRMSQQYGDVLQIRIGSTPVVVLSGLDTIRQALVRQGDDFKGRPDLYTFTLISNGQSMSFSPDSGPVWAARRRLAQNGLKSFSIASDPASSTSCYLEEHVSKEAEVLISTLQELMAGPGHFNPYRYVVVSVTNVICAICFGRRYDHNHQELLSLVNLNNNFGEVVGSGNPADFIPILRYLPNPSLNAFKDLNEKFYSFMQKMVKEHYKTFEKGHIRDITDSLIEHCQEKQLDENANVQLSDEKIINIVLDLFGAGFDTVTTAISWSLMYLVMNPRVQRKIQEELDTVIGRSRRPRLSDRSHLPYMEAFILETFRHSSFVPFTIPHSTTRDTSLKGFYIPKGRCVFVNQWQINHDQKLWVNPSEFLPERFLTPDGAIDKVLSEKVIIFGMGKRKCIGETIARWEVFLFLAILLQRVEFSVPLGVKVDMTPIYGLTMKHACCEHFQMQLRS
Chain of human CYP2A6, CYP2A6 (gene 1548) (P11509 whole entry, looked up): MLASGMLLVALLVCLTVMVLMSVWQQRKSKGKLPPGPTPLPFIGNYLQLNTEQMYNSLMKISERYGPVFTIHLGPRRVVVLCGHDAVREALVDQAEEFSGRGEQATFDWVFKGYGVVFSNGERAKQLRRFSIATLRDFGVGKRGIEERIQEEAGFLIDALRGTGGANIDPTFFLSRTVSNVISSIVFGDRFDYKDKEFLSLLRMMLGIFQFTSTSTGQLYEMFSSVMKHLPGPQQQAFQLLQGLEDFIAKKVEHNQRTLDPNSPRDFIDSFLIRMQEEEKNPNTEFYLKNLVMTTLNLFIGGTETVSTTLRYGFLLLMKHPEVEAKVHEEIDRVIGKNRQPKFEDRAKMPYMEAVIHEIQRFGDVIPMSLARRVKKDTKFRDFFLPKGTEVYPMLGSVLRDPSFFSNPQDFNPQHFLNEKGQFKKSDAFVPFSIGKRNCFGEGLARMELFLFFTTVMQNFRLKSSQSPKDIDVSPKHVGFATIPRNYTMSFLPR

CCS(=O)(=O)c1cccnc1S(=O)(=O)NC(=O)Nc1nc(OC)cc(OC)n1
inactive: [1] | [2] | [3] | [4] | [5] | [6]

CC[C@H](C)[C@H]1O[C@]2(C=C[C@@H]1C)C[C@@H]1C[C@@H](C/C=C(\C)[C@@H](O[C@H]3C[C@H](OC)[C@@H](O[C@H]4C[C@H](OC)[C@@H](O)[C@H](C)O4)[C@H](C)O3)[C@@H](C)/C=C/C=C3\CO[C@@H]4[C@H](O)C(C)=C[C@@H](C(=O)O1)[C@]34O)O2 (tested in a mixture with another compound)
active: [1] 5.19 µM | [2] 10.8 µM | [3] 6.1 µM | [4] 4.07 µM | [5] 4.56 µM | [6] 5.54 µM
inactive: [7] | [8]

O=S1OCC2C(CO1)C1(Cl)C(Cl)=C(Cl)C2(Cl)C1(Cl)Cl (centres undefined)
active: [1] 36.7 µM | [2] 34.4 µM | [3] 16.1 µM | [4] 36.6 µM | [5] 14.2 µM | [6] 29 µM | [9] 4.85 µM
inactive: [7]

CC1(C)C(C=C(Cl)Cl)C1C(=O)OC(C#N)c1ccc(F)c(Oc2ccccc2)c1 (centres undefined)
active: [5] 29.9 µM | [6] 14.2 µM
inactive: [1] | [2] | [3] | [4] | [7]

CNC(=O)Oc1cccc(N=CN(C)C)c1
inactive: [2] | [3] | [4] | [6]
active: [1] 18.7 µM | [5] 17.9 µM

O=C(NC(=O)c1c(F)cccc1F)Nc1ccc(OC(F)(F)C(F)OC(F)(F)F)c(Cl)c1 (centres undefined)
inactive: [2] | [4] | [6]
active: [1] 9.18 µM | [3] 8.44 µM | [5] 9.75 µM

CN1CSC(=S)N(C)C1
inactive: [6] | [10]
active: [1] 19.8 µM | [2] 31.6 µM | [3] 14.4 µM | [4] 20.2 µM | [5] 5.99 µM | [9] 10 µM

COP(=O)(OC)OC=C(Cl)Cl
inactive: [2] | [3] | [4] | [6] | [7]
active: [1] 28.9 µM | [5] 20 µM

[2H]C1([2H])[n+]2ccccc2-c2cccc[n+]2C1([2H])[2H]
inactive: [1] | [2] | [3] | [4] | [5] | [6]

O=C(O)CCCOc1ccc(Cl)cc1Cl
inactive: [1] | [2] | [3] | [4] | [5] | [6] | [7]
